# The panel holds about 83,000 compounds, 20% with a hit somewhere; the sample as a whole holds those more often.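 Method: cells in 96-well plates; compound added at one concentration; 48 h incubation; percent growth measured; values under 10 scored active.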 Active and inactive are the calls of the source.
# System: MDA-MB-435 melanoma
# Experiment: NCI-60 one-dose screen, 48 h (100 = growth as untreated, 0 = no growth, -100 = all killed)
# Conditions: 10 µM unless noted
row,SMILES,growth
1,Oc1c(I)cc(I)cc1CNCCN(Cc1ccccn1)Cc1ccccn1,-66.6% (active)
2,C=CC[Se]C(=O)Cc1c(C)n(C(=O)c2ccc(Cl)cc2)c2ccc(OC)cc12,8.15% (active)
3,CCC(=C(c1ccc(OCCN2CCCCC2)cc1)c1ccc(OCCN2CCCCC2)cc1)c1ccc(Cl)cc1,-96.2% (active)
4,Cc1ccc(/C=C2\COc3ccc(O)cc3C2=O)cc1,75.8% (inactive)
5,COc1cc2nc3cc([N+](=O)[O-])ccc3c(NCCNCC(C)O)c2cc1OC (configuration not stated),-87.6% (active)
6,O=C(NNC(=O)c1ccc(NC(=O)c2ccccn2)cc1)Nc1ccc([N+](=O)[O-])cc1,106% (inactive)
7,O=C(Nc1ccc(Oc2cccc(F)c2)c(Cl)c1)c1cccnc1,1.64% (active)
8,CCCc1c(OC(=O)c2ccccc2)nc2[nH]c(=O)sc2c1C,103% (inactive)
9,CCCCCN1C(=O)/C(=c2\sc3n(c2=O)C2C(NN=3)N(CC)C(=O)N2CC)c2ccccc21 (configuration not stated),-60.1% (active)
10,CCOC(=O)c1cc(C)n(-c2ccc(C(=O)O)cc2)c1C,107% (inactive)
11,O=C1NC(=O)C(Cc2ccc(OCc3ccc(-c4ccc(Cl)cc4Cl)cc3)cc2)S1 (configuration not stated),24.5% (inactive)
12,CC/C=C\C[C@H](O)C/C=C1/C(=O)C=C[C@@H]1C/C=C\CCCC(=O)N(C)C,-18.1% (active)
13,NC(=O)CSc1oc(-c2ccccc2)nc1S(=O)(=O)c1ccc(Br)cc1,81% (inactive)
14,COc1cc(-c2nccc3[nH]c(-c4ccc5cc[nH]c5c4)nc23)cc(OC)c1OC,5.17% (active)
15,Cc1nc2sc(C(=O)Nc3cccc(Br)c3)c(N)c2cc1C(O)c1ccccc1 (configuration not stated),4.05% (active)
16,CC(C)c1ccc(Cc2cnc(NC(=O)c3cc(Br)cs3)s2)cc1,-66.9% (active)
17,Cc1ccc(-c2nc([P+](c3ccccc3)(c3ccccc3)c3ccccc3)c(S(=O)(=O)c3ccc(C)cc3)o2)cc1,-2.81% (active)
18,COC(CC(F)F)c1cn(S(=O)(=O)c2ccc(C)cc2)c2ccccc12 (configuration not stated),-43.8% (active)
19,Cc1ccc(C[P+](c2ccccc2)(c2ccccc2)c2ccccc2)cc1,4.92% (active)
20,Cn1cc(-c2nonc2-c2cn(C)c3ccccc23)c2ccccc21,-34.3% (active)
21,CC1=C2[C@@H](CC1)[C@]1(C)O[C@@](C(C)C)(C[C@H]1OC(=O)[C@H](C)O)[C@H]2OC(=O)/C=C/c1ccccc1,94.2% (inactive)
22,Cc1c(-c2ccc(O)cc2)n(Cc2ccc(OCCN3CCCCCC3)cc2)c2ccc(O)cc12,79.6% (inactive)
23,CCOC(=O)C(=O)C(C(=O)OCC)c1ccccc1 (configuration not stated),101% (inactive)
24,CS(=O)(=O)c1ccc(-c2cnn3ccc(-c4cccc(S(=O)(=O)C5CC5)c4)nc23)cc1,59.1% (inactive)
25,O=S(=O)(NCCNc1nccc(-c2c(-c3ccc(F)c(O)c3)nc3occn23)n1)c1ccc(Cl)cc1,38.6% (inactive)
26,Nc1n[nH]c2cccc(C#Cc3cccc(NC(=O)c4cc(F)cc(C(F)(F)F)c4)c3)c12,71.2% (inactive)
27,N#Cc1nc(-c2ccc(F)cc2)oc1S(=O)(=O)N1CCOCC1,79.8% (inactive)

# Source: PubChem BioAssay (NCI)
